Data reported in PubChem BioAssay (NCATS).
“And” between values parts separate entries of the source, which are not always exact repeats. Equal values may be shown once. Results filed as inconclusive are left out. A structure can be active in one record and inactive in another. Unmarked numbers belong to inactive results. The source made the active and inactive calls. Calls come from the whole dose curve; as a rule, active = well fitted curve in the direction sought with a large enough effect; inconclusive = small, poorly fitted or top-dose-only effect, or another doubt; inactive = no such curve, though single readings can be large or run the other way.

Assay: qHTS Assay for Identifying Gametocytocidal Compounds (AID 743244);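 for max response: actives lower the fluorescent signal which means gametocytes are killed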
Conditions: P. falciparum 3D7 stage III-V gametocytes, alamarBlue, 72 h; max response: stronger effect = lower value
Method in brief: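 In this qHTS viability screen, late-stage 3D7 gametocytes are incubated with compound for 72 h, then with alamarBlue for 24 h; reduced resorufin fluorescence marks killing.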
% is set by controls: 0 for no effect and ±100 for the full control effect; potency is the fitted concentration of half-maximal effect.

Q: With `COc1cc(-c2ccc(=O)[nH]n2)ccc1OC(F)F` as the compound, how does the max response read?
A: The max response was -3.31%.

Q: With `NC[C@H]1O[C@H](O[C@H]2[C@H](O[C@@H]3O[C@H](CO)[C@@H](O)[C@H]3O)C(O)[C@H](N)C[C@@H]2N)[C@H](N)[C@@H](O)[C@@H]1O` (stereo not given in full) as the compound, how does the max response read?
A: The max response was 0.613%.

Q: With `Nc1ccc(C(=O)Nc2ccccc2N)cc1` as the compound, how does the max response read?
A: The max response was 0.176%.

Q: For `CCN1CCN(c2cc3c(cc2F)c(=O)c(C(=O)O)cn3C2CC2)CC1`, which max response is on record?
A: Its max response is 1.09%.

Q: For `CC(=O)OCC(=O)[C@@]1(O)[C@H](C)C[C@H]2[C@@H]3CCC4=CC(=O)C=C[C@]4(C)[C@@]3(F)[C@@H](O)C[C@@]21C`, which max response is on record?
A: Its max response is 9.89% and -3.15%.

Q: For `C[C@]12CC[C@@H]3c4ccc(O)cc4CC[C@H]3[C@@H]1C[C@@H](O)[C@@H]2O`, which max response is on record?
A: The max response was 5.6%.

Q: Which Potency does the source give for `CCCCCCC[N+](CC)(CC)CCCCc1ccc(Cl)cc1` here?
A: The Potency was 3.55 µM (active).

Q: Which Potency does the source give for `CN1CCN(CCCN2c3ccccc3Sc3ccc(S(=O)(=O)N(C)C)cc32)CC1` here?
A: Its Potency is 5.64 µM (active).

Q: For `COc1c(C)c2c(c(O)c1C/C=C(\C)CCC(=O)O)C(=O)OC2`, which max response is on record?
A: Its max response is 31.6%.

Q: Which max response does the source give for `Cc1onc(-c2c(Cl)cccc2Cl)c1C(=O)N[C@@H]1C(=O)N2[C@@H]1SC(C)(C)[C@@H]2C(=O)O` here?
A: The max response was -15.6%.

Q: Which Potency does the source give for `CCCCC(CC)CN=C(N)NC(N)=NCCCCCCN=C(N)NC(N)=NCC(CC)CCCC` (stereo not given) here?
A: Its Potency is 6.31 µM (active).

Q: With `Cc1cccc(C)c1NC(=O)CN1CCN(CCCC(c2ccc(F)cc2)c2ccc(F)cc2)CC1` as the compound, how does the max response read?
A: The max response was 0.546%.

Q: Which max response does the source give for `CCOC(=O)OC(C)OC1=C(C(=O)Nc2ccccn2)N(C)S(=O)(=O)c2ccccc21` (stereo not given) here?
A: The max response was -4.24%.

Q: Which max response does the source give for `COc1ccc(CN2CCN(C(c3ccc(F)cc3)c3ccc(F)cc3)CC2)c(OC)c1OC` here?
A: The max response was 1.04%.

Q: With `COc1cccc(CCc2ccccc2OCC(CN(C)C)OC(=O)CCC(=O)O)c1` (stereo not given) as the compound, how does the Potency read?
A: Its Potency is 3.72 µM (active).

Q: Which max response does the source give for `CC(C)(C(=O)c1cccnc1)c1cccnc1` here?
A: The max response was 4.59%.

Q: With `COc1ccc(/C=C/C(=O)c2ccc(OC)cc2OC)cc1` as the compound, how does the max response read?
A: The max response was -14.8%.

Q: Which max response does the source give for `Oc1cc(O)c2c(c1)O[C@H](c1ccc(O)c(O)c1)[C@H](O)C2` here?
A: The max response was 2.48%.

Q: Which max response does the source give for `COc1cc(N)c(Cl)cc1C(=O)NC1CCN(CCCOc2ccc(F)cc2)CC1OC` (stereo not given) here?
A: Its max response is -0.854%.

Q: For `C[C@]12CCC(=O)C=C1CC[C@H]1[C@@H]3CC[C@](O)(C(=O)CO)[C@@]3(C)C[C@H](O)[C@@]12F`, which max response is on record?
A: Its max response is 15.9% and -1.69%.

Q: For `OC[C@H]1O[C@@H](n2cnc3c(=S)nc[nH]c32)[C@H](O)[C@@H]1O`, which max response is on record?
A: Its max response is -4.52%.

Q: Which max response does the source give for `CCCCC1=NC2(CCCC2)C(=O)N1Cc1ccc(-c2ccccc2-c2nn[nH]n2)cc1` here?
A: Its max response is 1.29%.

Q: With `NC[C@H]1O[C@H](O[C@H]2[C@H](O)[C@@H](O[C@H]3O[C@H](CO)[C@@H](O)[C@H](N)[C@H]3O)[C@H](N)C[C@@H]2N)[C@H](N)[C@@H](O)[C@@H]1O` as the compound, how does the max response read?
A: The max response was -18.8% and 4.69%.

Q: For `O=C1c2ccccc2C(=O)C1c1ccccc1`, which max response is on record?
A: The max response was 1.91%.

Q: Which max response does the source give for `Cc1c(C)n(Cc2ccccc2)c2ccc(C(=O)OCCN(C)C)cc12` here?
A: The max response was 28.3%.

Q: With `CCCC(=O)O[C@]1(C(=O)CO)CC[C@H]2[C@@H]3CCC4=CC(=O)CC[C@]4(C)[C@H]3[C@@H](O)C[C@@]21C` as the compound, how does the max response read?
A: The max response was 1.99%.

Q: With `Cc1ccc(C(=O)C(C)CN2CCCCC2)cc1` (stereo not given) as the compound, how does the Potency read?
A: The Potency was 22.4 µM (active).

Q: What about the max response of the same compound?
A: Its max response is -1.77%.

Q: With `O=S1(=O)c2cccc3cccc(c23)N1CCCN1CCN(c2ccc(F)cc2)CC1` as the compound, how does the max response read?
A: Its max response is 13.8%.

Q: With `OC[C@@H](O)[C@@H](O[C@@H]1O[C@H](CO)[C@H](O)[C@H](O)[C@H]1O)[C@H](O)[C@@H](O)CO` as the compound, how does the max response read?
A: The max response was 9.4%.

Q: With `C[C@]12CC[C@H]3[C@@H](CCC4=CC(=O)CC[C@@]43C)[C@@H]1CC[C@@H]2C(=O)CO` as the compound, how does the max response read?
A: Its max response is 8.05%.

Q: Which max response does the source give for `CC[C@@H](CO)NCCN[C@@H](CC)CO` here?
A: The max response was 6.57%.

Q: Which max response does the source give for `CC(C)n1nc(-c2cc3cc(O)ccc3[nH]2)c2c(N)ncnc21` here?
A: Its max response is -4.02%.

Q: With `Cc1c(F)c(N2CCNC(C)C2)cc2c1c(=O)c(C(=O)O)cn2C1CC1` (stereo not given) as the compound, how does the max response read?
A: Its max response is -1.28%.

Q: With `CC(=O)Oc1ccc2c(c1)CC[C@@H]1[C@@H]2CC[C@]2(C)[C@@H](O)CC[C@@H]12` as the compound, how does the max response read?
A: Its max response is 0.116%.
